From PubChem BioAssay AID1159580 (chemical genetic matrix, 2015)
The whole screen tested about 5,500 compounds, of which about 2,000 (36%) were called active. Roughly 18% stayed inconclusive and do not appear here. No stated cut-off is given here; in the data, active means normalized growth mostly below about 0.91 (no sharp cut-off); inconclusive means no clear call, values can overlap the other calls; inactive means mostly above about 0.92. Some of the results follow.

Assay: chemical genetic growth profiling, strain panel (AID 1159580);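 further: tested at 20 µM; growth read once vehicle control cultures reached saturation at 30 °C; 1 = growth at the plate median or of vehicle wells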
Conditions: growth OD

Measured: normalized growth

C[C@]12CCC3C(CC[C@]4(O)C[C@@H](O)CC[C@]34C=O)[C@@]1(O)CCC2C1=CC(=O)OC1 (stereo partly specified)
inactive: S. cerevisiae deletion strains, locus YJR066W, strain TOR1, stronger effect = lower value 0.934 | S. cerevisiae deletion strains, locus YKL009W, strain mrt4, stronger effect = lower value 0.978 | S. cerevisiae deletion strains, locus YKL068W, stronger effect = lower value 0.966 | S. cerevisiae deletion strains, locus YKL085W, strain MDH1 (second series), stronger effect = lower value 0.978 | S. cerevisiae deletion strains, locus YKL085W, strain MDH1, stronger effect = lower value 0.978 | S. cerevisiae deletion strains, locus YKL160W, strain elf1, stronger effect = lower value 0.972 | S. cerevisiae deletion strains, locus YKL190W, strain CNB1, stronger effect = lower value 0.997 | S. cerevisiae deletion strains, locus YKR001C, strain vps1, stronger effect = lower value 0.986 | S. cerevisiae deletion strains, locus YKR026C, strain gcn3, stronger effect = lower value 0.988 | S. cerevisiae deletion strains, locus YKR091W, strain srl3, stronger effect = lower value 0.981 | S. cerevisiae deletion strains, locus YLL001W, strain dnm1, stronger effect = lower value 0.975 | S. cerevisiae deletion strains, locus YLL026W, stronger effect = lower value 0.986 | S. cerevisiae deletion strains, locus YLL041C, strain sdh2, stronger effect = lower value 0.967 | S. cerevisiae deletion strains, locus YLR027C, strain aat2, stronger effect = lower value 0.958 | S. cerevisiae deletion strains, locus YLR039C, strain RIC1, stronger effect = lower value 0.975 | S. cerevisiae deletion strains, locus YLR058C, strain SHM2, stronger effect = lower value 0.989 | S. cerevisiae deletion strains, locus YLR102C, strain apc9, stronger effect = lower value 0.978 | S. cerevisiae deletion strains, locus YLR113W, strain HOG1, stronger effect = lower value 0.983 | S. cerevisiae deletion strains, locus YLR221C, strain rsa3, stronger effect = lower value 1 | S. cerevisiae deletion strains, locus YLR258W, strain gsy2, stronger effect = lower value 0.965 | S. cerevisiae deletion strains, locus YLR262C, strain YPT6 (second series), stronger effect = lower value 0.957 | S. cerevisiae deletion strains, locus YLR262C, strain YPT6, stronger effect = lower value 0.918 | S. cerevisiae deletion strains, locus YLR268W, strain sec22, stronger effect = lower value 0.979 | S. cerevisiae deletion strains, locus YLR320W, strain mms22, stronger effect = lower value 1.05 | S. cerevisiae deletion strains, locus YLR330W, strain CHS5, stronger effect = lower value 0.983 | S. cerevisiae deletion strains, locus YLR342W, strain FKS1 (second series), stronger effect = lower value 1.01 | S. cerevisiae deletion strains, locus YLR342W, strain FKS1, stronger effect = lower value 0.976 | S. cerevisiae deletion strains, locus YLR357W, strain rsc2, stronger effect = lower value 0.998 | S. cerevisiae deletion strains, locus YLR370C, strain arc18, stronger effect = lower value 0.999 | S. cerevisiae deletion strains, locus YLR371W, strain rom2, stronger effect = lower value 0.963 | S. cerevisiae deletion strains, locus YLR384C, strain iki3, stronger effect = lower value 1 | S. cerevisiae deletion strains, locus YLR418C, strain cdc73, stronger effect = lower value 0.95 | S. cerevisiae deletion strains, locus YML016C, strain PPZ1, stronger effect = lower value 0.99 | S. cerevisiae deletion strains, locus YML032C, strain rad52, stronger effect = lower value 0.976 | S. cerevisiae deletion strains, locus YML120C, strain ndi1, stronger effect = lower value 0.954 | S. cerevisiae deletion strains, locus YML124C, strain tub3, stronger effect = lower value 0.987 | S. cerevisiae deletion strains, locus YMR058W, strain fet3, stronger effect = lower value 0.969 | S. cerevisiae deletion strains, locus YMR078C, strain ctf18, stronger effect = lower value 0.965 | S. cerevisiae deletion strains, locus YMR125W, strain sto1, stronger effect = lower value 0.96 | S. cerevisiae deletion strains, locus YMR129W, stronger effect = lower value 0.982 | S. cerevisiae deletion strains, locus YMR205C, strain PFK2, stronger effect = lower value 0.881 | S. cerevisiae deletion strains, locus YMR231W, strain pep5, stronger effect = lower value 0.999 | S. cerevisiae deletion strains, locus YMR307W, strain GAS1, stronger effect = lower value 0.919 | S. cerevisiae deletion strains, locus YNL067W, strain RPL9B, stronger effect = lower value 1.01 | S. cerevisiae deletion strains, locus YNL071W, strain lat1, stronger effect = lower value 0.958 | S. cerevisiae deletion strains, locus YNL183C, strain NPR1, stronger effect = lower value 0.952 | S. cerevisiae deletion strains, locus YNL209W, strain ssb2, stronger effect = lower value 0.974 | S. cerevisiae deletion strains, locus YNL233W, strain BNI4, stronger effect = lower value 1.03 | S. cerevisiae deletion strains, locus YNL248C, strain rpa49, stronger effect = lower value 0.943 | S. cerevisiae deletion strains, locus YNL250W, strain rad50, stronger effect = lower value 0.968 | S. cerevisiae deletion strains, locus YNL271C, strain bni1, stronger effect = lower value 0.981 | S. cerevisiae deletion strains, locus YNL298W, strain CLA4, stronger effect = lower value 0.964 | S. cerevisiae deletion strains, locus YNL307C, strain MCK1, stronger effect = lower value 0.983 | S. cerevisiae deletion strains, locus YNL322C, strain KRE1 (second series), stronger effect = lower value 0.975 | S. cerevisiae deletion strains, locus YNL322C, strain KRE1, stronger effect = lower value 0.99 | S. cerevisiae deletion strains, locus YNR049C, strain mso1, stronger effect = lower value 0.971 | S. cerevisiae deletion strains, locus YNR052C, strain pop2, stronger effect = lower value 0.977 | S. cerevisiae deletion strains, locus YOL012C, strain htz1 1.05 | S. cerevisiae deletion strains, locus YOL147C, strain pex11, stronger effect = lower value 0.981 | S. cerevisiae deletion strains, locus YOR001W, strain rrp6, stronger effect = lower value 1.01 | S. cerevisiae deletion strains, locus YOR061W, strain CKA2, stronger effect = lower value 0.963 | S. cerevisiae deletion strains, locus YOR069W, strain VPS5, stronger effect = lower value 0.984 | S. cerevisiae deletion strains, locus YOR070C, strain gyp1, stronger effect = lower value 0.998 | S. cerevisiae deletion strains, locus YOR080W, strain dia2, stronger effect = lower value 0.988 | S. cerevisiae deletion strains, locus YOR083W, strain WHI5, stronger effect = lower value 0.939 | S. cerevisiae deletion strains, locus YOR106W, strain vam3, stronger effect = lower value 0.9 | S. cerevisiae deletion strains, locus YOR136W, strain idh2, stronger effect = lower value 0.981 | S. cerevisiae deletion strains, locus YOR144C, strain elg1, stronger effect = lower value 0.985 | S. cerevisiae deletion strains, locus YOR184W, strain ser1, stronger effect = lower value 0.975 | S. cerevisiae deletion strains, locus YOR231W, strain MKK1, stronger effect = lower value 1 | S. cerevisiae deletion strains, locus YOR265W, strain rbl2, stronger effect = lower value 0.975 | S. cerevisiae deletion strains, locus YOR270C, strain vph1, stronger effect = lower value 0.997 | S. cerevisiae deletion strains, locus YOR290C, strain snf2, stronger effect = lower value 0.894 | S. cerevisiae deletion strains, locus YOR316C, strain cot1, stronger effect = lower value 0.982 | S. cerevisiae deletion strains, locus YPL051W, strain arl3, stronger effect = lower value 0.995 | S. cerevisiae deletion strains, locus YPL055C, strain LGE1, stronger effect = lower value 1 | S. cerevisiae deletion strains, locus YPL078C, strain atp4, stronger effect = lower value 0.942 | S. cerevisiae deletion strains, locus YPL106C, strain sse1, stronger effect = lower value 0.871 | S. cerevisiae deletion strains, locus YPL240C, strain hsp82, stronger effect = lower value 0.988 | S. cerevisiae deletion strains, locus YPL256C, strain CLN2, stronger effect = lower value 0.974 | S. cerevisiae deletion strains, locus YPR119W, strain clb2, stronger effect = lower value 0.983 | S. cerevisiae deletion strains, locus YPR141C, strain kar3, stronger effect = lower value 0.982 | S. cerevisiae deletion strains, locus YPR163C, strain tif3, stronger effect = lower value 0.967 | S. cerevisiae deletion strains, locus YPR167C, strain met16, stronger effect = lower value 0.975 | S. cerevisiae deletion strains, strain wtn01, stronger effect = lower value 1.01 | S. cerevisiae strains, strain wild type, stronger effect = lower value 0.981
